This passage reports inhibition results from PubChem BioAssay AID504462 (Sanford-Burnham Center for Chemical Genomics, 2011).

Among all 340,000 compounds or so, about 1,700 (0.5%) were called active. The sample holds actives, similar compounds and a random draw of the others, so the mix is not that of the screen. Values without a mark were called inactive. Cut-off read from the data, not from the text of the source: active = inhibition above about 40%; inactive = the rest.

Chain of Cysteine protease ATG4B (Homo sapiens) (Q9Y4P1 whole entry, looked up): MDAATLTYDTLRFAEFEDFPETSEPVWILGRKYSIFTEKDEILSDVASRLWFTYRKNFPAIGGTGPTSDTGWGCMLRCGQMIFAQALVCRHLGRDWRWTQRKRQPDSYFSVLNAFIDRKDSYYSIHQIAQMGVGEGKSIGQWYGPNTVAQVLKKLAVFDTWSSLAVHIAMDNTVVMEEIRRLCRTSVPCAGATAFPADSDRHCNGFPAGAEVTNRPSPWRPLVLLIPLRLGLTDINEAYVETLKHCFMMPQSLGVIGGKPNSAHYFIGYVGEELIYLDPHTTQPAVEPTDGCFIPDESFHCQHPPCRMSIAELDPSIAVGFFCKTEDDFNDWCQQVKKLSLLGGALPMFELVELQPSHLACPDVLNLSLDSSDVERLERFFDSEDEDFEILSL

This experiment addresses Cysteine protease ATG4B (Homo sapiens) (UniProt Q9Y4P1). Kind of experiment: ATG4B protease inhibitors, primary screen, biochemical, fluorescence, uHTS (AID 504462). To be noted: ATG4B cleavage of LC3-PLA2, NBD-HPC fluorescence, 1 h; at 8.33 µM; active compounds read high.
For the molecule `CCC(=O)c1cc2c(cc1NC(=O)c1cccs1)OCCO2`, the inhibition (commonly the drop in the measured response relative to a control, in per cent) is -18.9%.
Consider `Cc1ccc(S(=O)(=O)N(CC(=O)Nc2cccc([N+](=O)[O-])c2)Cc2ccc(Cl)cc2)cc1`, for which the inhibition was 75.6% (active).
As to `CCCc1nc2sc3c(c2c(=O)n1NC(=O)CCCl)CCCC3`, the inhibition is 10.3%.
On to `Cc1nc([N+](=O)[O-])nn1C12CC3CC(CC(Br)(C3)C1)C2`, for which the inhibition is 2.28%.
The figure for `O=C(O)c1ccccc1/C=N/Nc1ccc(S(=O)(=O)Nc2ccc(Cl)cc2)cc1[N+](=O)[O-]` is 1.28%; for `COc1cccc(Cn2cc(/C=N/NC(=O)c3cc(O)cc(O)c3)c3ccccc32)c1` it is 47.7% (active); for `CN(Cc1c(F)cccc1Cl)S(=O)(=O)c1cccs1` it is 49.8% (active).
Consider `COc1ccccc1C1=Nc2cccc3cccc(c23)N1`, for which the inhibition is 12.2%.
Then `O=C(N/N=C\c1ccc(Br)cc1)c1ccc(Cn2cccn2)o1`, with -3.61%.
For the molecule `Cc1c(Cl)cccc1NC(=S)NCc1ccc2c(c1)OCO2`, the inhibition is 57.9% (active).
The figure for `CCN1C(=O)/C(=C\N2CCN(c3cccc(Cl)c3)CC2)SC1=S` is 1.01%; for `CN(C(=O)c1cccc(NC(=O)Cc2ccc(NC(=O)C3CCN(C(=O)C4CCCCC4)CC3)cc2)c1)C1CCC1` it is -6.18%.
The figure for `CN(C)S(=O)(=O)c1ccc(N/C=C(\[N+](=O)[O-])S(=O)(=O)c2ccccc2)cc1` is 0.88%.
Take `Cc1ccc(Nc2ccc(C(N)=O)cc2[N+](=O)[O-])cc1`: the inhibition was 66.7% (active).
Then `N#Cc1c(-c2ccccc2)nc(SCc2cccc(C(F)(F)F)c2)[nH]c1=O`, with 34.9%; and `CCN1CCN(C(C(=O)NC2CCCC2)c2cc3c(cc2[N+](=O)[O-])OCO3)CC1` (stereo not given), with -0.97%; and `O=C(NCCS(=O)(=O)N1CCN(c2ccccc2F)CC1)c1ccc(Br)o1`, with -9.9%.
As for `O=C(CCn1nnc2ccccc2c1=O)N[C@@H](Cc1c[nH]c2ccccc12)C(=O)O`, the inhibition was 0.19%.
For `CC(C)CCNC(=O)Cn1c(=O)oc2cc(S(=O)(=O)N3CC(C)CC(C)C3)ccc21` (stereo not given), the inhibition was -3.27%.
Then `C#CCOCCOCCOCCNc1nc(N2CCN(C(=O)[C@H](CCCN=C(N)N)n3cc(C(N)[C@@H](C)CC)nn3)CC2)nc(N2CCN(C(=O)[C@H](CO)n3cc([C@@H](N)C(C)C)nn3)CC2)n1` (stereo not given in full), with -2.36%; and `CC1Cc2ccccc2N1C1=CC(=O)CC(C)(C)C1` (stereo not given), with -2.3%.
Then `O=C(NCCCO)/C(=C\C=C\c1ccccc1)NC(=O)c1ccccc1Cl`, with -7.32%.
Then `O=C(C1CC1)N1CCN=C1SCc1ccc(Cl)cc1`, with -5.2%; and `O=C1Nc2cc(Cl)c(Cl)cc2N(O)N1c1cc(Cl)cc(Cl)c1`, with 42.3% (active).
In the case of `O=C(c1ccc(S(=O)(=O)N2CCCC2)cc1)N1CCN(c2ccccc2F)CC1`, the inhibition is 0.98%.
Consider `O=C1c2ccccc2C(=O)N1CCCCCCN1C(=O)c2ccccc2C1=O`, for which the inhibition was 2.67%.
Then `NC(=O)Cc1ccc2c(c1)[nH]c1ccccc12`, with 47.3% (active); and `C=CCC1(CC=C)CCCN1C(=O)c1cc(COc2ccc(-n3cncn3)cc2)on1`, with 7.84%.
Take `Cc1ccc(N2CC(C(=O)NCCS(=O)(=O)N3CCN(c4ccccc4)CC3)CC2=O)cc1` (stereo not given): the inhibition was -5.93%.
In the case of `S=C(Nc1ccccc1)Nc1ccc2ccccc2c1`, the inhibition is -5.73%.
The figure for `NS(=O)(=O)c1cc(Cl)c(Cl)c(S(N)(=O)=O)c1` is 7.96%; for `CCc1ccc(N2CC(C(=O)Nc3ccc(S(=O)(=O)Nc4nccs4)cc3)CC2=O)cc1` (stereo not given) it is -16.4%.
Then `O=C(Cn1cc(/C=N/NC(=O)c2cccc(C(F)(F)F)c2)c2ccccc21)Nc1ccc(F)cc1`, with 5.83%; and `O=S(=O)(Oc1ccccc1C(=S)N1CCOCC1)c1ccc(Cl)cc1`, with 2.25%; and `COC(=O)c1c(NC(=O)CSc2nncs2)sc2c1CCCCC2`, with -14.5%.
On to `NC(=O)Cn1cc(/C=N\NS(=O)(=O)c2ccccc2)c2ccccc21`, for which the inhibition was 3.11%.
The figure for `CC(C)c1nc(SCC(=O)Nc2cccc(C(=O)O)c2)c2c3c(sc2n1)CCCC3` is 68.4% (active); for `CCOCC(=O)Nc1ncc(S(=O)(=O)c2ccc([N+](=O)[O-])cc2)s1` it is -0.99%; for `Cc1nc2sc3c(c2c(=O)n1NC(=O)CCl)CCCC3` it is -3.09%.
Then `Cc1ncc(CC(=O)n2cc(C(=O)c3cc(Cl)ccc3O)cn2)s1`, with 80% (active); and `CC(C)CNc1ncnc2c1cnn2Cc1ccc(Cl)cc1`, with -1.96%; and `CCc1nn(-c2cc(Oc3cccc4ccccc34)nc(-c3ccccc3)n2)c(N)c1C#N`, with -7.41%.
The figure for `COc1ccc(OCCNC(=O)c2cc(C3CC3)nc3c2cnn3C(C)C)cc1` is -0.45%.
`Fc1ccc2[nH]c3c(N4CCN(Cc5ccc6c(c5)OCO6)CC4)ncnc3c2c1`: the inhibition is 48.4% (active).
In the case of `CCn1c2ccccc2c2cc(CC(N)=O)ccc21`, the inhibition was 25%.
For `COc1nc(NC2CCCCC2)nc(N2CCCCCC2)n1`, the inhibition is 15.7%.
For the molecule `Cc1ccc(Sc2cc(C(=O)c3ccccc3C(=O)O)ccc2[N+](=O)[O-])cc1`, the inhibition is -10.7%.
As to `Fc1ccc2c(c1)C(c1cccnc1)=NNC(c1cccs1)=N2`, the inhibition was -1.31%.
The figure for `CC(C)(C)Cc1nnc(NC(=O)c2cc(-c3ccccc3)nc3ccccc23)s1` is 10.4%.
Then `COc1ccc(/C=C2/CCCc3ccccc3C2=O)cc1`, with 42.3% (active); and `Cc1ccc(S(=O)(=O)N(Cc2cccc([N+](=O)[O-])c2)C(=O)N2CCN(C)CC2)cc1`, with 3.55%.
Then `O=C(CSc1ncn[nH]1)Nc1nc(-c2cccc([N+](=O)[O-])c2)cs1`, with -6.82%; and `O=C(CC1C(=O)NCCN1CC(c1ccccc1)c1ccccc1)NCC1CCOCC1` (stereo not given), with 5.98%; and `CCOc1ccc2c(c1)C(c1ccc(C)cc1)=NNC(c1ccc(C)cc1)=N2`, with 65.9% (active).
For the molecule `CN(Cc1ccc(F)cc1Cl)S(=O)(=O)c1cccs1`, the inhibition was 11%.
Regarding `N#Cc1c(-c2ccc(F)cc2)nc(-c2ccccc2)[nH]c1=O`, the inhibition is 5.66%.
In the case of `O=C(COC(=O)c1cccs1)NCc1cccs1`, the inhibition is -10.9%.
The figure for `Cc1c(Cl)c([N+](=O)[O-])nn1Cc1ccc(C(=O)N/N=C\c2cc(Cl)ccc2O)o1` is 64.3% (active); for `CCOC(=O)c1c(C)oc2ccc(OCC(=O)N(CC)CC)cc12` it is -8.98%; for `CC1=CC2=NC(=O)/C(=C/c3coc4ccccc4c3=O)C(=N)N2O1` it is -5.2%.
As for `COC(=O)c1c(NC(=O)CN(c2ccc(C)c(C)c2)S(C)(=O)=O)sc2c1CCCC2`, the inhibition was -3.55%.
The figure for `O=C(COC(=O)c1cc2c(s1)CCCC2)NCc1ccccc1Cl` is 40.4% (active).
The figure for `Cc1ccccc1N1CCN(C2CCCN(C(=O)c3ocnc3C)C2)CC1` (stereo not given) is 4.49%.
Turning to `CN(CC(=O)NCc1ccc(Cl)cc1)S(=O)(=O)c1cccs1`, the inhibition was -5.56%.
In the case of `CCOCCCn1c(SCC(=O)Nc2cc(OC)ccc2OC)nc2ccccc2c1=O`, the inhibition is 4.76%.
Take `COc1ccccc1CNC(=O)COC(=O)c1cccs1`: the inhibition is 0.37%.
The figure for `Cc1ccc(NC(=O)CC2S/C(=N/N=C3\CCCc4ccccc43)NC2=O)cc1` (stereo not given) is 41.3% (active); for `O=C(CN(C(=O)c1csnn1)c1ccc(Br)cc1)NC1CCCC1` it is -4.03%.
`O=C(N/N=C\C1CC=CCC1)c1ccc(Br)o1` (stereo not given): the inhibition was -3.72%.
For the molecule `N#CCN(C(=O)COC(=O)C1CC2CCCC(C1)C2=O)c1ccccc1` (stereo not given), the inhibition was 1.42%.
As for `CCOC(=O)c1cnn(Cc2ccccc2Cl)c1N`, the inhibition is -5.17%.
For `CC(C)CC(=O)NC(=S)Nc1ccc(F)cc1F`, the inhibition is 0.36%.
Then `CCCCCc1c(C)nc(N2CCN(Cc3ccc4c(c3)OCO4)CC2)[nH]c1=O`, with -0.63%.
For `O=C(O)c1ccc([N+](=O)[O-])cc1Sc1ccsc1`, the inhibition was 5.83%.
In the case of `Cc1cc(C(=O)N/N=C/c2ccc(O)c([N+](=O)[O-])c2)c(C)n1-c1ccc(F)cc1`, the inhibition was 23.4%.
Then `COc1ccc2c(c1)CCc1c(C(=O)N3CCCC3)noc1-2`, with -6.35%.
The figure for `CN(C)C(=O)c1ccc(NC(=O)COC(=O)c2cc3c(s2)CCCCC3)cc1` is -5.46%; for `FC(F)(F)c1cccc(NC(=S)Nc2cccc(Cl)c2)c1` it is 44.3% (active).
On to `CCCn1c(C)cc(-c2csc(NC(=O)CCc3nc4ccccc4c(=O)[nH]3)n2)c1C`, for which the inhibition is -1.22%.
As to `O=C(CCc1ccccc1)Nc1ccc(NC(=O)C2CC2)nc1`, the inhibition was -15.9%.
Then `O=C1CN(C(=O)COc2c(Cl)cccc2Cl)c2ccccc2N1`, with -0.21%; and `Cc1c([N+](=O)[O-])c(N)nn1C`, with -3.74%.
As for `CCNC(=S)Nc1cccc(Cl)c1C`, the inhibition was -7.76%.
Then `O=C(Nc1ccccc1Cc1ccccc1)c1ccc2c(c1)SC1=NS(=O)(=O)CCN12`, with -8.36%; and `CCc1cccc(C)c1N1C(=O)CN(Cc2ccccc2)C1=S`, with 88.4% (active); and `Cc1cc(C)nc(-n2ncc3c2CC(c2ccc(C(C)C)cc2)CC3=O)n1` (stereo not given), with -17.4%.
The figure for `COc1ccc(-n2nc3c(c2NC(=O)c2ccc(N4C(=O)CCC4=O)cc2)CSC3)cc1` is 1.88%; for `Cc1nc2ccccc2c(-c2ccccc2)c1C(=O)c1ccccc1` it is 80% (active); for `COCCCNC(=O)C1CCN(c2ccc(N3CCOCC3)nn2)CC1` it is -8.6%.
The figure for `CCc1ccc(/C=C2\SC(N3CCOCC3)=NC2=O)cc1` is -5.05%.
